Experimental data reported in PubChem BioAssay (NCATS).
Inconclusive results are not listed. Active and inactive are the calls of the source. Unless noted, calls come from the whole dose curve; as a rule, active = well fitted curve in the direction sought with a large enough effect; inconclusive = small, poorly fitted or top-dose-only effect, or another doubt; inactive = no such curve, though single readings can be large; an effect the other way counts as inactive or inconclusive.

What was measured:
[1] = qHTS Assay for Lipid Storage Modulators (AID 1519; calls by dose curve; for activity change, negative = inhibition: % is set by controls: 0 for no effect and ±100 for the full control effect); settings: Drosophila S3 cells, BODIPY lipid droplet/cell ratio, laser cytometry, cells loaded with oleic acid
Procedure, shortened: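 Cells seeded at 5,000 per well were treated with compounds over a concentration series and loaded with oleic acid (400 uM, as added). Lipid droplet fluorescence (488 nm excitation, 500-530 nm channel) was read by laser-scanning cytometry and normalized to 20 uM Triacsin C.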

[2] = biological target: DNA repair nuclease/redox regulator APEX1 (Homo sapiens) (UniProt P27695); test: qHTS Validation Assay for Inhibitors of the Human Apurinic/apyrimidinic Endonuclease 1 (APE1) (AID 1705;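 note: TAMRA fluorescence gain over two minutes as APE1 cuts a quenched THF abasic duplex; % is set by controls: 0 for no effect and ±100 for the full control effect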); settings: purified APE1 endonuclease activity, fluorescence, titration; series mostly up to 57.1 µM
Procedure, shortened: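 Activity read as rising fluorescence (598 nm emission, 525 nm excitation) from incision of a TAMRA/BHQ-2 duplex carrying a THF abasic site (50 nM). Compound and enzyme sat 15 min at RT before substrate start; signal change between first and third 60-s reads.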

[3] = Counterscreen for APE1 Inhibitors: Fluorescent Dye Displacement Validation Assay (AID 1707); settings: fluorescent dye displacement from DNA; series mostly up to 57.1 µM;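 note: plate controls were ThO with dsDNA and no compound for no effect and ThO without dsDNA for full effect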
Procedure, shortened: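 Compounds are scored by their ability to displace Thiazole Orange (250 nM) from a 50 nM TAMRA-tagged duplex bearing a tetrahydrofuran abasic site. Buffer is 50 mM Tris-HCl pH7.5, 50mM NaCl, 2 mM MgCl2, 0.01% Tween-20.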

[4] = biological target: Endonuclease 4 (Escherichia coli (strain K12)) (UniProt P0A6C1); test: Counterscreen for APE1 Inhibitors: qHTS Validation Assay for Inhibitors of Endonuclease IV (AID 1708); note: % is set by controls: 0 for no effect and ±100 for the full control effect; settings: E. coli endonuclease IV, DNA cleavage fluorescence; series mostly up to 57.1 µM
Procedure, shortened: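 E. coli EndoIV at 2 nM final, preincubated 15 min at room temperature with compound, then 50 nM TAMRA/BHQ-2 THF abasic-site duplex added. Buffer: 50 mM Tris-HCl pH 7.5, 50 mM NaCl, 2 mM MgCl2, 1 mM DTT, 0.01% Tween-20. Kinetic fluorescence increase, third minus first read.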

[5] = qHTS for differential inhibitors of proliferation of Plasmodium falciparum line 7G8 (AID 1815); settings: Plasmodium falciparum 7G8 proliferation inhibition; series mostly up to 28.7 µM;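 note: parasite growth measured after three days of incubation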; note: potency is the fitted concentration of half-maximal effect;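 for activity change, negative = inhibition: plate controls were vehicle wells for no effect and reference inhibitor wells for full effect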
[6] = qHTS for differential inhibitors of proliferation of Plasmodium falciparum line GB4 (AID 1816); settings: Potency: Plasmodium falciparum GB4 proliferation inhibition; series mostly up to 28.7 µM;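 note: parasite growth measured after 72 h incubation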; note: potency is the fitted concentration of half-maximal effect;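 for activity change, negative = inhibition: 0% = vehicle DMSO and -100% = reference inhibitor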
[7] = qHTS for differential inhibitors of proliferation of Plasmodium falciparum line 3D7 (AID 1876); note: potency is the fitted concentration of half-maximal effect; settings: P. falciparum 3D7 proliferation inhibition; series mostly up to 28.7 µM
[8] = qHTS for differential inhibitors of proliferation of Plasmodium falciparum line W2 (AID 1883); settings: Potency: Plasmodium falciparum W2 proliferation inhibition; series mostly up to 28.7 µM;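 note: parasites grown with compound for 72 h before lysis and staining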; note: potency is the fitted concentration of half-maximal effect;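 for activity change, negative = inhibition: 0% = vehicle wells and -100% = control inhibitor wells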
[9] = qHTS for differential inhibitors of proliferation of Plasmodium falciparum line D10 (AID 1877); settings: series mostly up to 28.7 µM;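 note: parasites grown with compound for 72 h before DNA staining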; note: potency is the fitted concentration of half-maximal effect;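 for activity change, negative = inhibition: plate controls were vehicle wells for no effect and reference inhibitor wells for full effect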
[10] = qHTS for differential inhibitors of proliferation of Plasmodium falciparum line Dd2 (AID 1882); settings: Potency: Plasmodium falciparum Dd2 proliferation inhibition; series mostly up to 28.7 µM; note: nearly all actives have a fitted effect of over 65% in size; note: potency is the fitted concentration of half-maximal effect;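 for activity change, negative = inhibition: plate controls were DMSO vehicle for no effect and 0.29 µM artemisinin for full effect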
Procedure, shortened: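 Dd2-infected erythrocytes (0.3% parasitemia, 2.5% hematocrit final) incubated with compound 72 h at 37 C, 5% CO2; lysed with saponin/Triton buffer containing SYBR Green I, incubated overnight in the dark, then read by fluorescence (485/535 nm). Normalized to 0.29 uM artemisinin and DMSO.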

[11] = measured here: cell count channel max response
[12] = measured here: lipid channel max response

Chain of DNA repair nuclease/redox regulator APEX1 (Homo sapiens) (P27695 whole entry, looked up): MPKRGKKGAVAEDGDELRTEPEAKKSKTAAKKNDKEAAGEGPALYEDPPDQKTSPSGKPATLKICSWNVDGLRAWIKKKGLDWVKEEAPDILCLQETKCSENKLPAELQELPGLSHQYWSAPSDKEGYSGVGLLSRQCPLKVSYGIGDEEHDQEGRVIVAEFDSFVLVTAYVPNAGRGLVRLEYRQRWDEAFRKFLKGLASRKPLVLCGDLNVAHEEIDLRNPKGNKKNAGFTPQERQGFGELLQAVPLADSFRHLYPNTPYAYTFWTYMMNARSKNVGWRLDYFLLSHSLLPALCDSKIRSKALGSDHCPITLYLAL

Row | SMILES | activity change, negative = inhibition ([1]; at 57.5 µM (top of the series)) | max response [1, 11] [%] | max response [1, 12] [%] | Potency [2] | Potency [3] | Potency [4] | Potency [5] | Potency [6] | Potency [7] | Potency [8] | Potency [9] | Potency [10] | activity change, negative = inhibition ([1]; at 25.7 µM (top of the series))
1 | CN1C2CCC1CC(OC(c1ccccc1)c1ccccc1N)C2 (configuration not stated) | 0.575% (inactive) | -2.6 | -1.25 | inactive | inactive | inactive | 8.91 µM (active) | 5.62 µM (active) | 11.2 µM (active) | 2.51 µM (active) | – | – | –
2 | CN1CC[C@@]2(C)c3cc(O)ccc3N(C)C12 (some centres not stated) | 0.587% (inactive) | -12.4 | -11.4 | inactive | inactive | inactive | 12.6 µM (active) | 11.2 µM (active) | 11.2 µM (active) | 12.6 µM (active) | 14.1 µM (active) | 12.6 µM (active) | –
3 | C[C@@H](Cc1ccccc1)NCCC(c1ccccc1)c1ccccc1 | – | -11.9 | -23.1 | – | – | – | – | – | – | – | – | – | -10.7% (inactive)
4 | Oc1ccc2c3c1O[C@H]1c4oc5ccccc5c4C[C@@]4(O)C(C2)N(CC2CC2)CCC314 (some centres not stated) | 0.729% (inactive) | 69 | 72 | inactive | inactive | inactive | 8.91 µM (active) | 3.16 µM (active) | 7.94 µM (active) | 3.16 µM (active) | 12.6 µM (active) | 10 µM (active) | –
5 | O=[N+]([O-])c1ccc2nc(N3CCNCC3)ccc2c1 | 0.42% (inactive) | 28.4 | 27.7 | inactive | inactive | inactive | 8.91 µM (active) | 12.6 µM (active) | 10 µM (active) | 7.94 µM (active) | 12.6 µM (active) | – | –
6 | Cc1cc(C)cc(C(=O)OC2C[C@H]3CC[C@@H](C2)N3C)c1 (some centres not stated) | 3% (inactive) | -0.988 | 4.22 | – | – | – | – | – | – | – | – | – | –
7 | CC(C)CC(NP(=O)(O)O[C@@H]1O[C@@H](C)[C@H](O)[C@@H](O)[C@H]1O)C(=O)NC(Cc1c[nH]c2ccccc12)C(=O)O (some centres not stated) | 3.22% (inactive) | 23.5 | 29.8 | inactive | inactive | inactive | inactive | inactive | inactive | inactive | inactive | inactive | –
8 | ClC1C(Cl)C(Cl)C(Cl)C(Cl)C1Cl (configuration not stated) | 9.37% (inactive) | 11.2 | 20.6 | – | – | – | – | – | – | – | – | – | –
9 | NC(CCCCCP(=O)(O)O)C(=O)O (configuration not stated) | 0.489% (inactive) | -0.44 | -0.15 | inactive | inactive | inactive | inactive | inactive | inactive | inactive | inactive | inactive | –
10 | CN(C(=O)Cc1ccc(Cl)c(Cl)c1)C(CN1CCCC1)c1cccc(OCC(=O)O)c1 (configuration not stated) | 2.91% (inactive) | 8.86 | 13 | inactive | inactive | inactive | – | – | inactive | 14.1 µM (active) | – | inactive | –
11 | CCCCCCC(C)(C)c1ccc([C@@H]2C[C@H](O)CC[C@H]2CCCO)c(O)c1 | -5.44% (inactive) | 8.54 | 2.73 | – | inactive | – | 1.78 µM (active) | 2.24 µM (active) | 5.01 µM (active) | 2.24 µM (active) | 7.94 µM (active) | 4.47 µM (active) | –
12 | COc1ccc2c(c1OC)C(=O)OC2C1c2cc3c(cc2CCN1C)OCO3 (configuration not stated) | 1.56% (inactive) | 61 | 66.1 | inactive | inactive | inactive | inactive | – | inactive | – | inactive | inactive | –
13 | CCCN1CC[C@@H]2c3cc(O)ccc3CC[C@@H]21 | 1.73% (inactive) | 47.3 | 49.1 | inactive | inactive | – | – | – | inactive | 10 µM (active) | – | inactive | –
14 | c1ccc2cc(CC3=NCCN3)ccc2c1 | 1.13% (inactive) | 29 | 31.2 | inactive | inactive | inactive | – | 10 µM (active) | inactive | 12.6 µM (active) | inactive | inactive | –
15 | CCN(CCCl)Cc1ccccc1Br | -2.24% (inactive) | 32.6 | 31.1 | inactive | inactive | – | – | 12.6 µM (active) | 10 µM (active) | 11.2 µM (active) | – | – | –
16 | COC(=O)N1CCN(C(=O)Cc2ccc(Cl)c(Cl)c2)C(CN2CCCC2)C1 (configuration not stated) | 0.712% (inactive) | 7.98 | 7.35 | inactive | inactive | inactive | 12.6 µM (active) | 10 µM (active) | – | 2.82 µM (active) | – | 7.94 µM (active) | –
17 | OCc1cnc[nH]1 | 1.18% (inactive) | 7.21 | 9.78 | inactive | inactive | inactive | – | 7.94 µM (active) | – | – | – | inactive | –
18 | C[C@H](N)CN1CCc2ccc(Br)cc21 | 0.866% (inactive) | -15.5 | -16.4 | inactive | inactive | – | 8.91 µM (active) | 1.26 µM (active) | 8.91 µM (active) | 2.24 µM (active) | – | 8.91 µM (active) | –
19 | CC(C)NP(=O)(NC(C)C)OP(=O)(NC(C)C)NC(C)C | 2% (inactive) | -5.61 | -4.03 | inactive | inactive | inactive | – | – | – | 11.2 µM (active) | – | inactive | –
20 | CC12NC(Cc3ccccc31)c1ccccc12 (configuration not stated) | -2.09% (inactive) | 1.93 | -0.147 | inactive | inactive | inactive | – | 5.01 µM (active) | inactive | 4.47 µM (active) | inactive | 7.94 µM (active) | –
21 | CCCN(CCC)C1Cc2cc(OC)c(OC)cc2C1 | -0.96% (inactive) | -27.4 | -31.4 | inactive | inactive | inactive | inactive | – | inactive | inactive | inactive | inactive | –
